Laboratory results from PubChem BioAssay (NCATS).
Inconclusive results are not listed. Active and inactive are the calls of the source. The call rests on the fitted dose curve; in most records, active means well fitted curve in the direction sought with a large enough effect; inconclusive means small, poorly fitted or top-dose-only effect, or another doubt; inactive means no such curve, though single readings can be large; an effect the other way counts as inactive or inconclusive.

Tests used:
[1] = qHTS of pediatric cancer cell lines to identify multiple opportunities for drug repurposing: Primary screen for BT-37 cells (AID 1347094); further: potency means the concentration at half of the fitted maximal effect;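 on activity change, negative = cytotoxic: series mostly up to about 57 µM; plate controls were DMSO for no effect and bortezomib for full effect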
Summary of the method: (§1)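 Luminescence from CellTiter-Glo served as readout of metabolically active cells after 48 h compound exposure. Titrations: MIPE 11-point, from 0.78 nM; NPC 8-point, from 0.59 nM (final). Concentration-response curves came straight from the primary screen.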

[2] = qHTS of pediatric cancer cell lines to identify multiple opportunities for drug repurposing: Primary screen for NB-EBc1 cells (AID 1347095); further: potency means the concentration at half of the fitted maximal effect;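 on activity change, negative = cytotoxic: plate controls were DMSO neutral control for no effect and bortezomib for full effect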
Summary of the method: as §1

[3] = qHTS of pediatric cancer cell lines to identify multiple opportunities for drug repurposing: Primary screen for U-2 OS cells (AID 1347096); further: nearly all actives have a fitted effect of over 50% in size; further: potency means the concentration at half of the fitted maximal effect;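 on activity change, negative = cytotoxic: plate controls were DMSO wells for no effect and bortezomib positive control wells for full effect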
Summary of the method: (§2)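 Viability after 48 h compound treatment at 37C, 500-1,000 cells/well, read as ATP luminescence with CellTiter-Glo. Primary screens used 11-point (MIPE, 0.78 nM-46 µM) or 8-point (NPC, 0.59 nM-46 µM) final concentrations; follow-up screens used 11-point dilutions.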

[4] = qHTS of pediatric cancer cell lines to identify multiple opportunities for drug repurposing: Primary screen for Saos-2 cells (AID 1347097); further: nearly all actives have a fitted effect of over 40% in size; further: potency means the concentration at half of the fitted maximal effect; on activity change, negative = cytotoxic: on the % scale 0 is the no-effect control and ±100 the full control effect
Summary of the method: as §1

[5] = qHTS of pediatric cancer cell lines to identify multiple opportunities for drug repurposing: Primary screen for SK-N-SH cells (AID 1347098); further: nearly all actives have a fitted effect of over 65% in size; further: potency means the concentration at half of the fitted maximal effect;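 on activity change, negative = cytotoxic: DMSO served as neutral control and bortezomib at 2.3 µM as positive control; on the % scale 0 is the no-effect control and ±100 the full control effect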
Summary of the method: (§3)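 Cells (500-1,000/well) rested 5 h, then received compounds for 48 h; metabolically active cells were measured by CellTiter-Glo luminescence. Final concentrations spanned up to 46 µM (MIPE, 11-point) or 0.59 nM-46 µM (NPC, 8-point) in primary screens, 11-point in follow-ups.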

[6] = qHTS of pediatric cancer cell lines to identify multiple opportunities for drug repurposing: Primary screen for NB1643 cells (AID 1347099);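 further: plate controls were DMSO neutral control for no effect and bortezomib positive control for full effect; nearly all actives have a fitted effect of over 50% in size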
Summary of the method: as §1

[7] = qHTS of pediatric cancer cell lines to identify multiple opportunities for drug repurposing: Primary screen for LAN-5 cells (AID 1347100); further: potency means the concentration at half of the fitted maximal effect;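 on activity change, negative = cytotoxic: plate controls were DMSO neutral control for no effect and bortezomib positive control for full effect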
Summary of the method: as §2

[8] = qHTS of pediatric cancer cell lines to identify multiple opportunities for drug repurposing: Primary screen for BT-12 cells (AID 1347101); further: nearly all actives have a fitted effect of over 25% in size; further: potency means the concentration at half of the fitted maximal effect;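 on activity change, negative = cytotoxic: plate controls were DMSO for no effect and bortezomib positive control for full effect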
Summary of the method: as §3

[9] = qHTS of pediatric cancer cell lines to identify multiple opportunities for drug repurposing: Primary screen for Rh18 cells (AID 1347102); further: on the % scale 0 is the no-effect control and ±100 the full control effect; nearly all actives have a fitted effect of over 65% in size
Summary of the method: as §2

[10] = qHTS of pediatric cancer cell lines to identify multiple opportunities for drug repurposing: Primary screen for SK-N-MC cells (AID 1347093); further: potency means the concentration at half of the fitted maximal effect;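 on activity change, negative = cytotoxic: series mostly up to about 46 µM; plate controls were DMSO neutral control for no effect and bortezomib for full effect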
Summary of the method: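 Metabolically active cells were quantified by ATP-dependent luminescence (CellTiter-Glo, 15 min at room temperature) following 48 h treatment. Cells had been plated at 500-1,000 per well and settled for 5 h beforehand.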

CCN(CC)CCNC(=O)c1cc(Cl)c(N)cc1OC
inactive: Potency [1] | Potency [2] | Potency [3] | Potency [4] | Potency [5] | Potency [6] | Potency [7] | Potency [8] | Potency [9]

CSc1ccc2c(c1)N(CCC1CCCCN1C)c1ccccc1S2 (centres undefined)
active: Potency [1] 24.6 µM | Potency [8] 24.6 µM
inactive: Potency [2]

CN1CCN(C2Cc3ccccc3Sc3ccc(Cl)cc32)CC1 (centres undefined)
active: Potency [10] 21.1 µM | Potency [5] 21.7 µM | Potency [7] 9.44 µM

CC(=O)OCC(=O)[C@@]1(O)CC[C@H]2[C@@H]3CCC4=CC(=O)CC[C@]4(C)[C@H]3C(=O)C[C@@]21C
inactive: Potency [1] | Potency [2] | Potency [7] | Potency [8] | Potency [9]

O=C1Nc2ccc(Cl)cc2[C@@](C#CC2CC2)(C(F)(F)F)O1
inactive: Potency [7] | Potency [9]

COc1ccc2c(c1)C(=O)N(CCc1ccc(S(=O)(=O)NC(=O)NC3CCCCC3)cc1)C(=O)C2(C)C
inactive: Potency [1] | Potency [2] | Potency [3] | Potency [5] | Potency [6] | Potency [8] | Potency [9]

OCc1cc(C(O)CNCCCCCCOCCCCc2ccccc2)ccc1O (centres undefined)
inactive: Potency [3] | Potency [6]

CCN(CC)CCOC(=O)C1(C2CCCCC2)CCCCC1
inactive: Potency [3] | Potency [6] | Potency [9]

COCCOC(=O)C1=C(C)NC(C)=C(C(=O)OC/C=C/c2ccccc2)C1c1cccc([N+](=O)[O-])c1 (centres undefined)
inactive: Potency [6] | Potency [9]

C[C@]12CC[C@@H]3c4ccc(O)cc4CC[C@H]3[C@@H]1CC[C@@H]2OC(=O)CCC1CCCC1
inactive: Potency [10] | Potency [5] | Potency [6] | Potency [9]

OCCN1CCN(CCCN2c3ccccc3Sc3ccc(Cl)cc32)CC1
active: Potency [4] 11.9 µM | Potency [5] 8.64 µM | Potency [7] 23.7 µM
inactive: Potency [3]

c1ccc2c(CC3=NCCN3)cccc2c1
inactive: Potency [1] | Potency [2] | Potency [3] | Potency [5] | Potency [6] | Potency [7] | Potency [9]

CC(=O)Oc1ccc(C2(c3ccc(OC(C)=O)cc3)C(=O)Nc3ccccc32)cc1
inactive: Potency [1] | Potency [2] | Potency [3] | Potency [4] | Potency [5] | Potency [6] | Potency [7] | Potency [8] | Potency [9]

COc1ccc(Cl)cc1C(=O)NCCc1ccc(S(=O)(=O)NC(=O)NC2CCCCC2)cc1
inactive: Potency [1] | Potency [2] | Potency [3] | Potency [4] | Potency [5] | Potency [6] | Potency [8] | Potency [9]

C[C@H]1O[C@@H](n2cc(F)c(=O)[nH]c2=O)[C@H](O)[C@@H]1O
active: Potency [2] 2.99 µM
inactive: Potency [1] | Potency [4] | Potency [6] | Potency [8]

CNCCC(Oc1ccc(C(F)(F)F)cc1)c1ccccc1 (centres undefined)
inactive: Potency [2] | Potency [7]

Nc1ncnc2c1ncn2[C@@H]1O[C@H](CO)[C@@H](O)[C@H]1O
inactive: Potency [1] | Potency [2] | Potency [3] | Potency [4] | Potency [5] | Potency [6] | Potency [8] | Potency [9]

CN(C)CCCN1c2ccccc2CCc2ccccc21
inactive: Potency [1] | Potency [2] | Potency [3] | Potency [4] | Potency [6] | Potency [7]

COC(=O)C1=C(C)NC(C)=C(C(=O)OC)C1c1ccccc1[N+](=O)[O-]
active: Potency [5] 21.7 µM
inactive: Potency [1] | Potency [3] | Potency [4] | Potency [6] | Potency [7] | Potency [8]

CN(C)CCN(Cc1ccccc1)c1ccccn1
inactive: Potency [1] | Potency [2] | Potency [3] | Potency [4] | Potency [6] | Potency [7] | Potency [8] | Potency [9]

NC1[C@H]2CN(c3nc4c(cc3F)c(=O)c(C(=O)O)cn4-c3ccc(F)cc3F)C[C@@H]12 (some centres undefined)
inactive: Potency [10] | Potency [2] | Potency [4] | Potency [9]

CSc1ccc2c(c1)C(N1CCN(C)CC1)Cc1ccccc1S2 (centres undefined)
active: Potency [5] 27.3 µM
inactive: Potency [2] | Potency [3] | Potency [6]

CCN(CC)CCCC(C)Nc1c2ccc(Cl)cc2nc2ccc(OC)cc12 (centres undefined)
active: Potency [1] 27.6 µM | Potency [2] 15 µM
inactive: Potency [3]

CCOc1nc2cccc(C(=O)O)c2n1Cc1ccc(-c2ccccc2-c2nn[nH]n2)cc1
inactive: Potency [1] | Potency [2] | Potency [3] | Potency [4] | Potency [5] | Potency [6] | Potency [8] | Potency [9]

CC(O)COc1ccccc1 (centres undefined)
inactive: Potency [2] | Potency [3] | Potency [7] | Potency [8]

CC(C)c1c(C(=O)Nc2ccccc2)c(-c2ccccc2)c(-c2ccc(F)cc2)n1CC[C@@H](O)C[C@@H](O)CC(=O)O
inactive: Potency [7]
active: Potency [1] 24.6 µM | Potency [3] 21.1 µM | Potency [4] 0.841 µM | Potency [5] 12.2 µM | Potency [8] 1.23 µM

O=c1[nH]c(=O)c2[nH]c(=O)[nH]c2[nH]1
inactive: activity change, negative = cytotoxic [1] 0.299% [at 11.5 µM] | activity change, negative = cytotoxic [2] -4.54% [at 9.22 µM] | activity change, negative = cytotoxic [3] -0.365% [at 9.22 µM] | activity change, negative = cytotoxic [5] 13.8% [at 11.4 µM] | activity change, negative = cytotoxic [6] -5.19% [at 9.22 µM] | activity change, negative = cytotoxic [7] 19.2% [at 9.22 µM] | activity change, negative = cytotoxic [8] 3.54% [at 11.5 µM] | activity change, negative = cytotoxic [9] 4.04% [at 9.22 µM]

Cc1ccc2nc(N)[nH]c(=O)c2c1Sc1ccncc1
inactive: Potency [5] | Potency [6] | Potency [9]
active: Potency [10] 0.944 µM | Potency [4] 13.3 µM

CC(=O)O[C@@]12CO[C@@H]1C[C@H](O)[C@@]1(C)C(=O)[C@H](O)C3=C(C)[C@@H](OC(=O)[C@H](O)[C@@H](NC(=O)OC(C)(C)C)c4ccccc4)C[C@@](O)([C@@H](OC(=O)c4ccccc4)[C@H]21)C3(C)C
active: Potency [10] 0.001 µM
inactive: Potency [3] | Potency [9]
